Test results reported in PubChem BioAssay (NCI).
This is part of a sample that, as a whole, favours compounds with a hit. Of some 83,000 tested, about 20% had one in any assay.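 For each line, cells grew in 96-well plates with the test compound present at a single concentration for 48 hours.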 Unmarked numbers belong to inactive results. Activity calls are given as the source filed them. How the source made its calls: active means growth percent below 10; inactive means the rest.

How the values were obtained:
Experiment in all cases: NCI-60 one-dose screen, 48 h (100 = growth as untreated, 0 = no growth, -100 = all killed)
Conditions in all cases: 10 µM unless noted
SR leukemia = tested on: SR leukemia
RPMI-8226 leukemia = tested on: RPMI-8226 leukemia
OVCAR-8 ovarian = tested on: OVCAR-8 ovarian
OVCAR-5 ovarian = tested on: OVCAR-5 ovarian
OVCAR-4 ovarian = tested on: OVCAR-4 ovarian
SK-OV-3 ovarian = tested on: SK-OV-3 ovarian
IGROV1 ovarian = tested on: IGROV1 ovarian
OVCAR-3 ovarian = tested on: OVCAR-3 ovarian
HS 578T breast = tested on: HS 578T breast
NCI/ADR-RES ovarian = tested on: NCI/ADR-RES ovarian

Structure (SMILES) | growth (SR leukemia) | growth (RPMI-8226 leukemia) | growth (OVCAR-8 ovarian) | growth (OVCAR-5 ovarian) | growth (OVCAR-4 ovarian) | growth (SK-OV-3 ovarian) | growth (IGROV1 ovarian) | growth (OVCAR-3 ovarian) | growth (HS 578T breast) | growth (NCI/ADR-RES ovarian)
OCC(O)C(O)CC1SCCS1 (stereo not given) | 103% | 122% | 96.3% | 106% | 112% | 103% | 107% | 101% | 106% | 102%
CC(=O)N1N=C(c2ccc(Cl)cc2)CC1c1cn(-c2ccccc2)nc1-c1ccc([N+](=O)[O-])cc1 (stereo not given) | 120% | 101% | 102% | 94% | 85.6% | 96.5% | 122% | 106% | 125% | 135%
Clc1ccc(N/N=C(/c2ccccc2)c2ccccn2)nc1 | 26.1% | 29.3% | 33.5% | 49.3% | 24.5% | 26.5% | 22.5% | 40.7% | 80.6% | 5.2% (active)
O=C1/C(=C\c2cn(-c3nc(N4CCOCC4)nc(N4CCOCC4)n3)c3ccccc23)c2ccccc2N1c1c(Cl)cccc1Cl | 27.4% | 60.1% | 76.1% | 52.1% | 65.1% | 7.66% (active) | 36.2% | 69.6% | 27.9% | 72.4%
C=CCSc1nnc(COc2ccc3c(C)c(Cc4ccccc4)c(=O)oc3c2C)o1 | 77.7% | 99.9% | 97.6% | 104% | 96.1% | 108% | 112% | 108% | 94.5% | 98%
COC(=O)[C@@H]1[C@H](O)[C@H](C)[C@H](O)[C@H](C)/C=C\C=C(C)C(=O)Nc2c(C)c(OC(C)=O)c3c(c2O)C(=O)C(C)=C2OCOC(=C23)C(C)=C[C@@](C)(O)[C@H](O)[C@@H](C)[C@H]1OC(C)=O | 121% | 97.8% | 104% | 108% | 96.4% | 109% | 3.5% (active) | 137% | 127% | 114%
CCN(CCO)CCNc1ccc(C)c2sc3cc(OC)ccc3c(=O)c12 | -3.46% (active) | 65.3% | 62.7% | 82.7% | 84.7% | 88.7% | 66.5% | 90.6% | 84.2% | 64.1%
CCCCCCC(C(=O)OCC)(C(=O)OCC)C1CCCCCC1 | 101% | 113% | 107% | 102% | 101% | 95.7% | 102% | 117% | 105% | 106%
CC(C)(C)C(=O)CCCCCCCC/C=C/CCCC(O)c1ccco1 (stereo not given) | 14.3% | 91.7% | 104% | 93.6% | 104% | 116% | 116% | 126% | 106% | 108%
CC1=NN(c2cccc(Cl)c2)C(=O)/C1=C\c1cn(-c2nc(N3CCOCC3)nc(N3CCOCC3)n2)c2ccccc12 | 100% | 98.3% | 107% | 103% | 105% | 109% | 106% | 106% | 104% | 103%
Cc1ccc(NC(=O)CCl)cc1Cl | 51.9% | 91% | 92.9% | 108% | 89.2% | 102% | 63.8% | 114% | 93.8% | 107%
CCc1ccc(C(=Nc2ccc(N(C)C(=O)CN3CCN(C)CC3)cc2)c2c(O)[nH]c3ccc(C(=O)OC)cc23)cc1 | -27.7% (active) | -46.9% (active) | -34.5% (active) | -58.1% (active) | -61.3% (active) | -61.5% (active) | -65.4% (active) | -69.9% (active) | -48.7% (active) | 10.5%
COc1cc2ncnc(-n3ncc4cc(NC(=O)Nc5ccc(Cl)c(Cl)c5)ccc43)c2cc1OC | 9.64% (active) | -0.257% (active) | 2.71% (active) | -33.1% (active) | -32.3% (active) | -24.9% (active) | -58.3% (active) | -65.5% (active) | -5% (active) | -30.7% (active)
O=c1c(N=Nc2nccs2)c(-c2ccccc2)[nH]n1-c1nc(-c2ccccc2)cs1 | 33.4% | 16.1% | 28.1% | 98.9% | 39.5% | 23.5% | 44.2% | 31.6% | 38.4% | 10.1%
CCCCCCCCCCCCCCCCCC1=NCCN1CCNC(C)=O | 19.3% | 91% | 98.2% | 91.7% | 95.2% | 107% | 91.1% | 94.7% | 110% | 98.2%
Cc1c(Cc2ccccc2)c(=O)oc2c(C)c(OCc3n[nH]c(=S)o3)ccc12 | 5.04% (active) | 56.6% | 30.6% | 89.9% | 43.8% | 86.9% | 67.3% | 74.5% | 62.3% | 99.6%
O=C(OCC1CC2(Cl)C(Cl)=C(Cl)C1(Cl)C2(Cl)Cl)C1C(C(=O)OCC2CC3(Cl)C(Cl)=C(Cl)C2(Cl)C3(Cl)Cl)C2(Cl)C(Cl)=C(Cl)C1(Cl)C2(Cl)Cl (stereo not given) | 93% | 103% | 104% | 105% | 110% | 110% | 115% | 107% | 117% | 106%
N#Cc1c2cccnc2c2nnc3cc(Cl)c(Cl)cc3n12 | 5.53% (active) | 35.3% | -19.5% (active) | 89.3% | -4.97% (active) | 90% | 10.6% | -9.66% (active) | -56.8% (active) | -5.61% (active)
CCCCCCCCCCCCCCCC[n+]1cccc(C#N)c1 | -8.5% (active) | 45.1% | 51.6% | 79.7% | 56.6% | 100% | 69.2% | 35.5% | 96.6% | 96.3%
O=C(NC1CCN(Cc2ccccc2)CC1)c1cc(-c2cccnc2)nc2ccc(Cl)cc12 | 23% | 47.3% | 77.5% | 80.5% | 70.5% | 102% | 80.5% | 94.4% | 83.4% | 67%
CC1=C(C)C(=O)C(C(C)C2=C(C)C(=O)C(C)=C(C)C2=O)=C(C)C1=O | 56% | 50.5% | 99.1% | 44% | 104% | 98.1% | 2.57% (active) | 150% | 77.9% | 91.9%
O=C(NCCNCCO)c1cc([N+](=O)[O-])cc([N+](=O)[O-])c1O | 99.8% | 96.7% | 101% | 108% | 108% | 111% | 107% | 110% | 109% | 107%
c1cc(C2CCCCC2)ccc1OCCCCCCN1CCNCC1 | -4.39% (active) | -31% (active) | 48% | 41.3% | 41.6% | 83.8% | 8.79% (active) | 40.5% | 51.9% | 54.1%
CCCCCCNC(=O)Oc1ccc(/C(=C(/C)Cc2ccc(OC)cc2)c2ccc(OCCN(C)C)cc2)cc1 | -22.5% (active) | 28.8% | 69.9% | 90.3% | 76.8% | 83.4% | 74.4% | 81.3% | 45.9% | 78.3%
C#CCCCCCCC[C@@H]1OC(=O)[C@H]([C@@H](C)CC)NC(=O)[C@@H]([C@@H](C)CC)NC(=O)CC(=O)[C@@H]1C | 91.2% | 93.8% | 99.8% | 88% | 99.3% | 102% | 89.1% | 103% | 84.6% | 99.2%
COC(=O)c1ccc2[nH]c(O)c(C(=Nc3ccc(N(C)C(=O)CN4CCN(C)CC4)cc3)c3ccc(C)cc3)c2c1 | -28.2% (active) | -32.2% (active) | -17.8% (active) | 29.7% | -64.3% (active) | -12.2% (active) | 1.53% (active) | -60.2% (active) | -2.52% (active) | 70.7%
CCCC(CCC)Oc1ccc(CCCC2=C(O)c3ccccc3C(=O)C2=O)cc1 | 38.9% | 22.5% | 34.2% | 17.2% | 25.1% | 37.5% | 46.7% | 40.8% | 34.6% | 28.7%
